Results: the supplement of paper PMC10849652
Of roughly 8,800 targets only a part is listed; those with a hit were picked by preference. About 0.5% of all pairs of compound and target were hits.

How the values were obtained:
Test in all cases: log2 fold change, soluble protein after heating vs DMSO (PISA); higher = thermal stabilisation; K562 lysate, 10 uM; active = over 0.2 and 3.5 SD of the protein, either way, in both replicates (recomputed)
erlotinib = compound: C#Cc1cccc(Nc2ncnc3cc(OCCOC)c(OCCOC)cc23)c1 [erlotinib]
Summary of the method: (§1)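 Values give the log-two fold change in thermal stability against solvent controls, from duplicates. Crude K562 extract at 1 mg/mL protein, made by dounce homogenisation in PBS pH 7.4 with 1 mM MgCl2, was treated with 10 μM compound for 30 min. After 3 min heating across 48°C-58°C, aliquots were pooled, adjusted to 0.5% NP-40 at 4°C and centrifuged at 21,000xg for 90 min. The supernatant was measured by TMTpro 16plex LC-MS/MS with channel sums equalised.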

[1] = compound: C/C(=N\NC(=O)C1=CC(=CC=C1)S(=O)(=O)N2CCOCC2)/C3=C(C=CC(=C3)Cl)O
Summary of the method: as §1

[2] = compound: C1=CC(=CC=C1C2=NC3=C(N2)C=C(C=C3)C(=O)N)OC4=CC=C(C=C4)Cl
Summary of the method: as §1

[3] = compound: C1=CC2=C(C=CC(=C2)/C=C\3/C(=O)NC(=NCC4=CC=CS4)S3)N=C1
Summary of the method: as §1

[4] = compound: C1=CC2=NC=CN=C2C=C1/C=C/3\C(=O)NC(=O)S3
Summary of the method: as §1

[5] = compound: C1=CC=C(C=C1)C2=NC(=C(N2)C3=CC=NC=C3)C4=CC(=C(C=C4)Cl)O
Summary of the method: as §1

[6] = compound: C1=CC=C2C(=C1)C3=NNC4=CC=CC(=C43)C2=O
Summary of the method: as §1

[7] = compound: C1CCN(C1)C(=O)NC2=CC=CC(=C2)NC3=NC=C(C(=N3)NCCC4=CN=CN4)Br
Summary of the method: as §1

[8] = compound: C1CN(CCC1(CC2=CC=C(C=C2)Cl)N)C3=NC=NC4=C3C=CN4
Summary of the method: as §1

IRAK-1-4 Inhibitor I = compound: C1COCCN1CCN2C3=CC=CC=C3N=C2NC(=O)C4=CC(=CC=C4)[N+](=O)[O-] [IRAK-1-4 Inhibitor I]
Summary of the method: as §1

ibrutinib = compound: C=CC(=O)N1CCC[C@@H](n2nc(-c3ccc(Oc4ccccc4)cc3)c3c(N)ncnc32)C1 [ibrutinib]
Summary of the method: as §1

[9] = compound: CC(=O)c1cnc2ccc(-c3cc(Cl)c(O)c(Cl)c3)nc2c1N[C@H]1CC[C@H](CN(C)C)CC1
Summary of the method: as §1

ralimetinib = compound: CC(C)(C)Cn1c(N)nc2ccc(-c3[nH]c(C(C)(C)C)nc3-c3ccc(F)cc3)nc21 [ralimetinib]
Summary of the method: as §1

[10] = compound: CC(C)(O)CC(=O)NCCn1ccc2ncnc(Nc3ccc(Oc4cccc(C(F)(F)F)c4)c(Cl)c3)c21
Summary of the method: as §1

[11] = compound: CC(C)C1=C2N=C(C=C(N2N=C1)NCC3=CC=CC=C3)NCCCCCCN
Summary of the method: as §1

[12] = compound: CC1=C(C(CC(=O)N1)C2=CC=C(C=C2)C(F)(F)F)C(=O)NC3=C(C=C4C(=C3)C=NN4)F
Summary of the method: as §1

[13] = compound: CC1=C(C2=C(C=C1)C(=O)C3=CC=CC=C3N2CCCN)C
Summary of the method: as §1

[14] = compound: CC1=C(C=C(C=C1)NC(=O)C2=CC(=CC=C2)C(C)(C)C#N)NC3=CC4=C(C=C3)N=CN(C4=O)C
Summary of the method: as §1

[15] = compound: CC1=C(C=C(C=C1)NC(=O)C2=CC(=CC=C2)N(C)C)NC(=O)C3=CC=C(C=C3)O
Summary of the method: as §1

[16] = compound: CC1=CC=C(C=C1)SC2=C3C=C(SC3=CN=C2)C(=O)N
Summary of the method: as §1

Measured: log2 fold change

GNB1 (UniProt P62873)
UniProt P62873, sequence (P62873 whole entry, looked up): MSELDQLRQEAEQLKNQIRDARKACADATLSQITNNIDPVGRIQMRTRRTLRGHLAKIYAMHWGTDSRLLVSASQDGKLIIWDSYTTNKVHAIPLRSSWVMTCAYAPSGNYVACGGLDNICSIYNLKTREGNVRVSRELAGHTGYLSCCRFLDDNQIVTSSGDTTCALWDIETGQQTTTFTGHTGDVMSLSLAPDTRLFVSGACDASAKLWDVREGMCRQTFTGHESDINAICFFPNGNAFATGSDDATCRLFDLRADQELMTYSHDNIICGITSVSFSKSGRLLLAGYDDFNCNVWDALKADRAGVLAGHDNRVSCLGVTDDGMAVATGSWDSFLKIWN
inactive: erlotinib 0.053 | [1] 0.018 | [2] 0.082 | [3] -0.019 | [4] -0.015 | [5] -0.022 | [6] 0.023 | [7] -0.017 | [8] -0.031 | IRAK-1-4 Inhibitor I 0.012 | ibrutinib 0.018 | [9] -0.018 | ralimetinib -0.036 | [10] 0.057 | [11] 0.003 | [12] -0.052 | [13] 0.076 | [14] 0.145 | [15] -0.076 | [16] -0.011

KDM5C (UniProt P41229)
inactive: erlotinib 0.052 | [1] 0.017 | [2] 0.022 | [3] -0.059 | [4] -0.009 | [5] -0.041 | [6] -0.031 | [7] -0.053 | [8] -0.002 | IRAK-1-4 Inhibitor I 0.01 | ibrutinib 0.089 | [9] -0.132 | ralimetinib 0.005 | [10] -0.02 | [11] 0.015 | [12] 0.01 | [13] 0.012 | [14] -0.013 | [15] 0.031 | [16] 0.001

GTF3C3 (UniProt Q9Y5Q9)
UniProt Q9Y5Q9, sequence (Q9Y5Q9 whole entry, looked up): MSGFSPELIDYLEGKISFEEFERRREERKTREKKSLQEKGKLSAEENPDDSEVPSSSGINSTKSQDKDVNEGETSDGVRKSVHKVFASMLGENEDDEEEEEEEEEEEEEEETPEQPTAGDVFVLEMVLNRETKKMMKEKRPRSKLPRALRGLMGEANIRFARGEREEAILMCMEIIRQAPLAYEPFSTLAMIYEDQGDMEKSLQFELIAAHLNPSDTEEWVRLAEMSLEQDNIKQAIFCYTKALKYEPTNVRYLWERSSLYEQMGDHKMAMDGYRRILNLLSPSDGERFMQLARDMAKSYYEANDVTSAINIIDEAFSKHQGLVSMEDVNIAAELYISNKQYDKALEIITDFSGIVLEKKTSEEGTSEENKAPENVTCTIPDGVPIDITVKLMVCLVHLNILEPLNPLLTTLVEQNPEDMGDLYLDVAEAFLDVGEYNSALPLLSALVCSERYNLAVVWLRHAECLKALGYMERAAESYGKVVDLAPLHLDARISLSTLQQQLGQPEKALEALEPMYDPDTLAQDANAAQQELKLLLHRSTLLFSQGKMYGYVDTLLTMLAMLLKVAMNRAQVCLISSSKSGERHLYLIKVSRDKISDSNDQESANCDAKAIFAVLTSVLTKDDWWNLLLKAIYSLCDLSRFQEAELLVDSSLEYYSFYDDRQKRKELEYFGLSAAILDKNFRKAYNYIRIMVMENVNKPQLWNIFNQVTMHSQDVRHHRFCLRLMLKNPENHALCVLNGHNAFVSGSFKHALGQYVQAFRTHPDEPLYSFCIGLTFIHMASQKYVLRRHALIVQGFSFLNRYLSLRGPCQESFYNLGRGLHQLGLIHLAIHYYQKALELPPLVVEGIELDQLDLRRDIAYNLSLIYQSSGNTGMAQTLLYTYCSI
inactive: erlotinib 0.016 | [1] 0.013 | [2] -0.013 | [3] 0.025 | [4] 0 | [5] -0.005 | [6] -0.065 | [7] 0 | [8] 0.031 | IRAK-1-4 Inhibitor I -0.001 | ibrutinib 0.033 | [9] -0.001 | ralimetinib 0.027 | [10] -0.005 | [11] 0.02 | [12] -0.003 | [13] -0.112 | [14] 0.014 | [15] 0.047 | [16] -0.007

HAUS6 (UniProt Q7Z4H7)
UniProt Q7Z4H7, sequence (Q7Z4H7 whole entry, looked up): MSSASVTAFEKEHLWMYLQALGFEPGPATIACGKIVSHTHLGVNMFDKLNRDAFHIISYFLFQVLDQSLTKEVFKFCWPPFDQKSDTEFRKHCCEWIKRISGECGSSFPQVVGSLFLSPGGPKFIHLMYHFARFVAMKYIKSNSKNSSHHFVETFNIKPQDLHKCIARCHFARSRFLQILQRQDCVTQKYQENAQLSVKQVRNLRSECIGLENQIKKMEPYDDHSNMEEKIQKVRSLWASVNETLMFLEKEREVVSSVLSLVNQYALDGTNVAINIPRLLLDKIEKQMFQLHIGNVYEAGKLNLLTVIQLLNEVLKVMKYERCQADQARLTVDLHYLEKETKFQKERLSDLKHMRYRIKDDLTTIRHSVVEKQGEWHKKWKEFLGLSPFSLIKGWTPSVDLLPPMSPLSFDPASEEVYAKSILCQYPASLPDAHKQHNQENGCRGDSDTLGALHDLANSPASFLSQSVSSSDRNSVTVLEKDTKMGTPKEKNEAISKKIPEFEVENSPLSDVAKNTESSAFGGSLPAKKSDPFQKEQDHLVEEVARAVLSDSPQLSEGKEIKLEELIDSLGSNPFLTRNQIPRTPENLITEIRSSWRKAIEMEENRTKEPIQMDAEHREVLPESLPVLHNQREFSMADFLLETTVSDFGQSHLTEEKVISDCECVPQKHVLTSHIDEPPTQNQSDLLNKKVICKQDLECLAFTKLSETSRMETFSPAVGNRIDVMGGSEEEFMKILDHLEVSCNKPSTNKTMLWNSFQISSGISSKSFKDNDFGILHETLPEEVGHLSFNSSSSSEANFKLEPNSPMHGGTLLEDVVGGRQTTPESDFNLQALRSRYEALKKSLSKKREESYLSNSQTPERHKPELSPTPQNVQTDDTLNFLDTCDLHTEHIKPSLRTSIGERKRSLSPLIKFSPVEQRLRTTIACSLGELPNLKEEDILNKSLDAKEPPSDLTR
inactive: erlotinib 0.031 | [1] 0.102 | [2] -0.038 | [3] -0.035 | [4] -0.008 | [5] 0.019 | [6] 0.024 | [7] -0.015 | [8] 0.039 | IRAK-1-4 Inhibitor I 0.017 | ibrutinib 0.025 | [9] -0.054 | ralimetinib 0.027 | [10] -0.003 | [11] -0.015 | [12] 0.029 | [13] 0.01 | [14] -0.008 | [15] 0.073 | [16] 0.078

HAUS5 (UniProt O94927)
inactive: erlotinib 0.046 | [1] 0.021 | [2] -0.071 | [3] -0.015 | [4] -0.045 | [5] -0.009 | [6] 0.113 | [7] 0.031 | [8] -0.017 | IRAK-1-4 Inhibitor I 0.033 | ibrutinib 0 | [9] 0.002 | ralimetinib 0.034 | [10] 0.017 | [11] 0.027 | [12] -0.027 | [13] 0 | [14] 0 | [15] 0.033 | [16] 0.021

HSPA8 (UniProt P11142)
UniProt P11142, sequence (P11142 whole entry, looked up): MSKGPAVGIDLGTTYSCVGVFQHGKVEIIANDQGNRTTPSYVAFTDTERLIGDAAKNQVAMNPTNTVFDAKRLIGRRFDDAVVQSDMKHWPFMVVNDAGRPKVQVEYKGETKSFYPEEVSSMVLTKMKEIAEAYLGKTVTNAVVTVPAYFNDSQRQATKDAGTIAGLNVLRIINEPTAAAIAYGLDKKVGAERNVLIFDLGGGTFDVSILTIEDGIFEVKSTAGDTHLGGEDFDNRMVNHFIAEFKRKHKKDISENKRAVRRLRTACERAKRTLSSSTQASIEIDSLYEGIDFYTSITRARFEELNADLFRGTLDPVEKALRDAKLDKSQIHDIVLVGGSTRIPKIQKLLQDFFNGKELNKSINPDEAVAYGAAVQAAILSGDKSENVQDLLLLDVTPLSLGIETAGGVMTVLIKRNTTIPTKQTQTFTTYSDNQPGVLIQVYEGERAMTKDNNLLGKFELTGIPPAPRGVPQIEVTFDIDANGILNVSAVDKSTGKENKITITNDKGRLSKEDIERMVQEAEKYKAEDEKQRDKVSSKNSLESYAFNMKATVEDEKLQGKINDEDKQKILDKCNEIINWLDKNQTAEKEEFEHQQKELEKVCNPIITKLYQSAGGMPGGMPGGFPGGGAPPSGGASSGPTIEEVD
inactive: erlotinib -0.022 | [1] 0.003 | [2] 0.008 | [3] 0.002 | [4] -0.028 | [5] -0.004 | [6] 0.038 | [7] 0.016 | [8] -0.009 | IRAK-1-4 Inhibitor I -0.008 | ibrutinib -0.02 | [9] -0.002 | ralimetinib -0.015 | [10] -0.003 | [11] 0.001 | [12] -0.022 | [13] 0.005 | [14] -0.013 | [15] -0.002 | [16] 0.009

KBTBD4 isoform 2 (UniProt Q9NVX7)
inactive: erlotinib 0.09 | [1] 0.013 | [2] 0.036 | [3] 0.013 | [4] -0.096 | [5] 0.016 | [6] -0.073 | [7] -0.028 | [8] 0.013 | IRAK-1-4 Inhibitor I -0.017 | ibrutinib 0.051 | [9] -0.026 | ralimetinib -0.069 | [10] 0.009 | [11] -0.039 | [12] -0.156 | [13] -0.045 | [14] 0.142 | [15] -0.014 | [16] 0.031

IRF2BP1 (UniProt Q8IU81)
inactive: erlotinib -0.024 | [1] -0.114 | [2] 0.022 | [3] -0.016 | [4] 0.021 | [5] -0.039 | [6] -0.021 | [7] -0.057 | [8] 0.006 | IRAK-1-4 Inhibitor I -0.018 | ibrutinib 0.003 | [9] 0.027 | ralimetinib 0.008 | [10] 0.02 | [11] 0.006 | [12] -0.016 | [13] -0.027 | [14] 0.02 | [15] -0.001 | [16] -0.038

KDM1A (UniProt O60341)
inactive: erlotinib -0.005 | [1] 0.106 | [2] 0.021 | [3] 0 | [4] -0.006 | [5] -0.019 | [6] -0.071 | [7] -0.019 | [8] -0.009 | IRAK-1-4 Inhibitor I -0.003 | ibrutinib 0.007 | [9] -0.011 | ralimetinib 0.018 | [10] -0.016 | [11] 0.019 | [12] -0.004 | [13] 0.003 | [14] -0.004 | [15] 0.044 | [16] 0.003

ILK (UniProt Q13418)
inactive: erlotinib 0.112 | [1] 0.025 | [2] 0.019 | [3] 0.012 | [4] 0.002 | [5] -0.018 | [6] -0.04 | [7] 0.029 | [8] -0.035 | IRAK-1-4 Inhibitor I 0.045 | ibrutinib 0.017 | [9] 0.006 | ralimetinib 0 | [10] -0.022 | [11] -0.007 | [12] 0.013 | [13] -0.02 | [14] 0.049 | [15] -0.001 | [16] 0.057

HSP90AA4P (UniProt Q58FG1)
UniProt Q58FG1, sequence (Q58FG1 whole entry, looked up): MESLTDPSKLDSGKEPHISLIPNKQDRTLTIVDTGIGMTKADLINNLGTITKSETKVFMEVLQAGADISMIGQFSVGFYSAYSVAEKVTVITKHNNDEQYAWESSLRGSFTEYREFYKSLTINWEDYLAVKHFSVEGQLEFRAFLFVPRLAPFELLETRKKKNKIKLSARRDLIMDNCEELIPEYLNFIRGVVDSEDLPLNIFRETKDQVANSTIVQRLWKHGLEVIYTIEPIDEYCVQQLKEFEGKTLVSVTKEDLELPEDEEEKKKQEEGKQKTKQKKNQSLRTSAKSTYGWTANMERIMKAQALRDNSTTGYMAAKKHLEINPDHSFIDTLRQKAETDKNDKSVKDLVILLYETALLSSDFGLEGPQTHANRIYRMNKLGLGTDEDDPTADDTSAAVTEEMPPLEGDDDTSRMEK
inactive: erlotinib -0.064 | [1] 0.994 | [2] 0.097 | [3] 0.018 | [4] -0.129 | [5] 0.023 | [6] -0.003 | [7] -0.032 | [8] -0.09 | IRAK-1-4 Inhibitor I 0.081 | ibrutinib 0.026 | [9] -0.123 | ralimetinib -0.011 | [10] -0.055 | [11] 0.021 | [12] -0.071 | [13] -0.045 | [14] 0.073 | [15] 0.097 | [16] -0.051

GLUL (UniProt P15104)
UniProt P15104, sequence (P15104 whole entry, looked up): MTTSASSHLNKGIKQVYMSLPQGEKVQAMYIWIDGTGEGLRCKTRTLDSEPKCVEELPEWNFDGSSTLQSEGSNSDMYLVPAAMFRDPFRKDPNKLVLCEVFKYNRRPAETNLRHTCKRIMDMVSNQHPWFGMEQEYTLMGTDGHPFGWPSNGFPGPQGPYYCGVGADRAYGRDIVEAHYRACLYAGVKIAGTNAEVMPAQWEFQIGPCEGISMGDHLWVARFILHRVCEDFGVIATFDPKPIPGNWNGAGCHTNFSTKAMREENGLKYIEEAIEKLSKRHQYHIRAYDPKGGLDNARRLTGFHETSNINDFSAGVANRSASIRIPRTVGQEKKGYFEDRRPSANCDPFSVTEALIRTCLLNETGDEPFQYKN
inactive: erlotinib -0.003 | [1] 0.032 | [2] -0.002 | [3] 0.029 | [4] -0.03 | [5] 0.005 | [6] 0.007 | [7] 0.013 | [8] 0.017 | IRAK-1-4 Inhibitor I -0.017 | ibrutinib 0.031 | [9] 0.004 | ralimetinib 0.006 | [10] -0.002 | [11] -0.008 | [12] 0.026 | [13] 0.023 | [14] -0.117 | [15] -0.011 | [16] 0.031

GOLGA6B (UniProt A6NDN3)
UniProt A6NDN3, sequence (A6NDN3 whole entry, looked up): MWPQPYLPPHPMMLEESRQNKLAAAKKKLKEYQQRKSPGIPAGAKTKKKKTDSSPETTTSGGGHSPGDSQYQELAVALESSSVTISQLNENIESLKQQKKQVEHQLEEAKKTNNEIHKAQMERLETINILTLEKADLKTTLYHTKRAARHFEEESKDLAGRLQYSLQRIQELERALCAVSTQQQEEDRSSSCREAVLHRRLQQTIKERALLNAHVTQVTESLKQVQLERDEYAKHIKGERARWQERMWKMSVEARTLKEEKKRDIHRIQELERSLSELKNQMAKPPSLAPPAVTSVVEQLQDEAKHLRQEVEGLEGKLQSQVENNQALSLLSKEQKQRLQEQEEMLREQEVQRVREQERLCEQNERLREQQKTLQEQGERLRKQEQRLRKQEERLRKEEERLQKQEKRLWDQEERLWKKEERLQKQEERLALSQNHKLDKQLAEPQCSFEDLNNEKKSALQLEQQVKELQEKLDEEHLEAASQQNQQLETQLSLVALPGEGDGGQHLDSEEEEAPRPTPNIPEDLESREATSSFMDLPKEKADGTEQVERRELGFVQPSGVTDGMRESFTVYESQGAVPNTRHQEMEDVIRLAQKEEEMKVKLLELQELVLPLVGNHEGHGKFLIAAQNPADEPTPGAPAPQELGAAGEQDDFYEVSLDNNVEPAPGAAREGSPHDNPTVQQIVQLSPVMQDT
inactive: erlotinib 0.092 | [1] -0.061 | [2] -0.082 | [3] 0.033 | [4] 0.08 | [5] -0.013 | [6] -0.054 | [7] 0.011 | [8] 0.032 | IRAK-1-4 Inhibitor I -0.022 | ibrutinib -0.034 | [9] 0.003 | ralimetinib -0.047 | [10] -0.187 | [11] -0.057 | [12] -0.127 | [13] -0.114 | [14] 0.045 | [15] 0.066 | [16] 0

HNRNPDL (UniProt O14979)
UniProt O14979, sequence (O14979 whole entry, looked up): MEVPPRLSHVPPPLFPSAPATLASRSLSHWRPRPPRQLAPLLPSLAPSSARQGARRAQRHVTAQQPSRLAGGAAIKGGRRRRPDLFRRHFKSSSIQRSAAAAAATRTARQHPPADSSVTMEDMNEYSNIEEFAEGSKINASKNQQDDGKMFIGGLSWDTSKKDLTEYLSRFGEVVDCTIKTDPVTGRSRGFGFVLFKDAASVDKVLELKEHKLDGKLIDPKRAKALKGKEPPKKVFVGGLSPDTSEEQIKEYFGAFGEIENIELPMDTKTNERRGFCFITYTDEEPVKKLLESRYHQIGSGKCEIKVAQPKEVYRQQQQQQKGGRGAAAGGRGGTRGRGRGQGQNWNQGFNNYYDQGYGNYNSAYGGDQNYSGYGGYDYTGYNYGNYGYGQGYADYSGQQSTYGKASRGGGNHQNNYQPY
inactive: erlotinib -0.013 | [1] 0.026 | [2] 0.009 | [3] -0.008 | [4] 0.024 | [5] 0.038 | [6] 0.008 | [7] 0.006 | [8] 0.014 | IRAK-1-4 Inhibitor I -0.008 | ibrutinib 0 | ralimetinib -0.027 | [10] 0.014 | [11] -0.011 | [12] 0.013 | [13] -0.016 | [14] 0.111 | [15] -0.011 | [16] 0
active: [9] -0.692

HMGB2 (UniProt P26583)
UniProt P26583, sequence (P26583 whole entry, looked up): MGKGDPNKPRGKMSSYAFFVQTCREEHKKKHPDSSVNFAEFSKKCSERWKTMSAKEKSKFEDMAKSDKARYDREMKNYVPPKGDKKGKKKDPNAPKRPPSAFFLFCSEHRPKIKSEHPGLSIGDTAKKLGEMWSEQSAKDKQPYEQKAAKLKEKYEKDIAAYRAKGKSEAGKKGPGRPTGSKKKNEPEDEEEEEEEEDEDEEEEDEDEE
inactive: erlotinib -0.007 | [1] 0.039 | [2] 0.007 | [3] 0.008 | [4] -0.017 | [5] 0.046 | [6] 0.013 | [7] 0.014 | [8] -0.008 | IRAK-1-4 Inhibitor I -0.026 | ibrutinib -0.038 | [9] 0.012 | ralimetinib -0.034 | [10] 0.026 | [11] 0.014 | [12] -0.013 | [13] -0.001 | [14] -0.035 | [15] 0.015 | [16] -0.004

HSPB1 (UniProt P04792)
inactive: erlotinib 0.004 | [1] -0.03 | [2] 0.03 | [3] -0.012 | [4] 0.001 | [5] -0.009 | [6] 0.034 | [7] -0.013 | [8] -0.025 | IRAK-1-4 Inhibitor I 0.006 | ibrutinib -0.015 | [9] -0.008 | ralimetinib 0.022 | [10] -0.016 | [11] 0.012 | [12] 0 | [13] 0.016 | [14] -0.117 | [15] 0.006 | [16] 0.003
